What was measured:
Experiment in all cases: log2 ratio of Biotin-Ahx-Ub-VS probe labelling (fragment/DMSO); higher = less target engagement (more negative = stronger competition), active = hit call of the paper (q ≤ 0.05, log2 ratio ≤ -1)
Details in all cases: compound concentration: 200 uM; treatment time: 3 h
USP9X = USP9X (UniProt Q93008)
How it was run: (§1)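 Labelled DUBs from HEK293T lysate were NeutrAvidin-enriched, digested with LysC and trypsin, and run by diaPASEF LC-MS/MS. Before that, each 495 µg sample in Tris/CHAPS/IGEPAL buffer with protease inhibitors was treated in triplicate with fragment at 200 µM or vehicle for 3 h, then with Biotin-Ahx-Ub-VS at 0.5 µM final for 1 h. Values are average log2 ratios of fragment over vehicle by unpaired t-test, based on global-median-normalised Spectronaut label-free quantities from proteins with ≥2 unique peptides.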

UniProt O00487 = molecular target: UniProt O00487
How it was run: as §1

UniProt O00507 = molecular target: UniProt O00507
UniProt O00507, sequence (O00507 whole entry): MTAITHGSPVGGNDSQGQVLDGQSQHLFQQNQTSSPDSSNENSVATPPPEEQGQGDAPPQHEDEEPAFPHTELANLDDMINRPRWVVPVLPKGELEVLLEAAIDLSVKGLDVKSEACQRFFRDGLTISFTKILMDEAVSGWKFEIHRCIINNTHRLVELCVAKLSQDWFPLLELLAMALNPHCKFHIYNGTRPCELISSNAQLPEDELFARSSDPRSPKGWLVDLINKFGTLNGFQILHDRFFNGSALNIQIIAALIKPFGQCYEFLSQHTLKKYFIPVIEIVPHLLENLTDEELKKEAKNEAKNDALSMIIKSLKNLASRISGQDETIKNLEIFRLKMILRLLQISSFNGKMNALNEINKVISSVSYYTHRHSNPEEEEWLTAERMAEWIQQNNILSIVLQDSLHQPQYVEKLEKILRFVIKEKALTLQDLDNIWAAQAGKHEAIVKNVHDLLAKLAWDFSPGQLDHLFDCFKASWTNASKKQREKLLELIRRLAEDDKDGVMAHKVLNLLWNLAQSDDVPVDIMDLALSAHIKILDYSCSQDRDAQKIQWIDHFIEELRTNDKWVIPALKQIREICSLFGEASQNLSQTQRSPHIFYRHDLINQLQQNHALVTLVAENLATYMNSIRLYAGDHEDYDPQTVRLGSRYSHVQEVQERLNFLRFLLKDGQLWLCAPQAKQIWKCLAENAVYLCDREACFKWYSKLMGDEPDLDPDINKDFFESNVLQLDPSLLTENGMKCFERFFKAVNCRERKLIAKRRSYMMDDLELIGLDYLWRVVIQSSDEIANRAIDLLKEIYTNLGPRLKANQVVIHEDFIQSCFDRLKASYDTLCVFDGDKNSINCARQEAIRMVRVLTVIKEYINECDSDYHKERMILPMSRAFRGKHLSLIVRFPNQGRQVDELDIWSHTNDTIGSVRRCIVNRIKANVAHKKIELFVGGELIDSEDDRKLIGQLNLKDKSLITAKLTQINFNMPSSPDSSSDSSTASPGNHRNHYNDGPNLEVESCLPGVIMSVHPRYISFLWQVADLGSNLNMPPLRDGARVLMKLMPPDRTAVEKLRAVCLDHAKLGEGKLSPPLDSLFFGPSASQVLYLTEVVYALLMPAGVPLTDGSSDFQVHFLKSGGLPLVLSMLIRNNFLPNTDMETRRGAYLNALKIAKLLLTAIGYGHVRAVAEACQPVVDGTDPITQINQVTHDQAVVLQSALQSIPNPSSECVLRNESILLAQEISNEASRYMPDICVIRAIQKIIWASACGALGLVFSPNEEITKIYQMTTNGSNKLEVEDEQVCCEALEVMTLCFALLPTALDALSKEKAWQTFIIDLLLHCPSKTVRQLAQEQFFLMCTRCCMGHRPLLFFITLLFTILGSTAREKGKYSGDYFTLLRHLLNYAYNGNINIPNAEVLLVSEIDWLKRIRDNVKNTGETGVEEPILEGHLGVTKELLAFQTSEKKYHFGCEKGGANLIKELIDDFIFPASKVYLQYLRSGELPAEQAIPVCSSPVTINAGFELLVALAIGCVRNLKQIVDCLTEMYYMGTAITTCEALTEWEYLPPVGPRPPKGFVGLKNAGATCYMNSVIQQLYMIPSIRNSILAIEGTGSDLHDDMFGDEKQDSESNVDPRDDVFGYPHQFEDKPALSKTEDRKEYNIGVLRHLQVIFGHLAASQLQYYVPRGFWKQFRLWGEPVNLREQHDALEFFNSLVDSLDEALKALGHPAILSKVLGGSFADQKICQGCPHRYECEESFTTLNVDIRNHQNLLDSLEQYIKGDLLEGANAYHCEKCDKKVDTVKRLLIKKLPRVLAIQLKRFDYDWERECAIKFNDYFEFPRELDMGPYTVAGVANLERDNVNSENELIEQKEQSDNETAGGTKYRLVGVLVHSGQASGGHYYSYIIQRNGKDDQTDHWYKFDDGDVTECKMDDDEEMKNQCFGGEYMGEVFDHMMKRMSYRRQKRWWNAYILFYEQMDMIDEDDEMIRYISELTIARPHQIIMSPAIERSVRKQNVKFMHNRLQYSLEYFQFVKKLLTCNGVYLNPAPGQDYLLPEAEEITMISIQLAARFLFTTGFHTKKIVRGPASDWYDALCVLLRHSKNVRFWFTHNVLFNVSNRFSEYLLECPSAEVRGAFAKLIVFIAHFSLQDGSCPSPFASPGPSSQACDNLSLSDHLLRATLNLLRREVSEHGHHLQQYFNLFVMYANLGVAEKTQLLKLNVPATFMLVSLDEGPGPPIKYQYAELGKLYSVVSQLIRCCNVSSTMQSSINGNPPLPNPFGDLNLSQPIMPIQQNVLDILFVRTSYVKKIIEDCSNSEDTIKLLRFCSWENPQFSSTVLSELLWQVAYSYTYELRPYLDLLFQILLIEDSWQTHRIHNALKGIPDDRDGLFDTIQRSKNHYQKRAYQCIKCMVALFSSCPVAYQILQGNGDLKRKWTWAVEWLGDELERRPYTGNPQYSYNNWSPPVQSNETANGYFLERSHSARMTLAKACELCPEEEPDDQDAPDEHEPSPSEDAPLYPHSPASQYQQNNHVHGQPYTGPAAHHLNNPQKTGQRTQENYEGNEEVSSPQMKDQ
How it was run: as §1

UniProt P51784 = molecular target: UniProt P51784
How it was run: as §1

UniProt Q5T2D3 = molecular target: T1, UniProt Q5T2D3
T1 sequence (whole entry): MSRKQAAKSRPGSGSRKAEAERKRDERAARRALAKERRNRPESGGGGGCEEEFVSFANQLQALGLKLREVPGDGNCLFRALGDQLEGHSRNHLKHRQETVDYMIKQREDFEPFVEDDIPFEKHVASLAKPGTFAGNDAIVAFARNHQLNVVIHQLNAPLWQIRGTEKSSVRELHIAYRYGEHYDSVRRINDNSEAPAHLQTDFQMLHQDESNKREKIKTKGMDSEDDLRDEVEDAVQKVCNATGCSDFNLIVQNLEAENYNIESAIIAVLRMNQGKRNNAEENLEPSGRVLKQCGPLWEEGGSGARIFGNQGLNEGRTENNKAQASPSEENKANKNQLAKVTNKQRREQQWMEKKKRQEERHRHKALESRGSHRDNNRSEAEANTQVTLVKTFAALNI
How it was run: as §1

UniProt Q8TE49 = molecular target: T2, UniProt Q8TE49
T2 sequence (whole entry): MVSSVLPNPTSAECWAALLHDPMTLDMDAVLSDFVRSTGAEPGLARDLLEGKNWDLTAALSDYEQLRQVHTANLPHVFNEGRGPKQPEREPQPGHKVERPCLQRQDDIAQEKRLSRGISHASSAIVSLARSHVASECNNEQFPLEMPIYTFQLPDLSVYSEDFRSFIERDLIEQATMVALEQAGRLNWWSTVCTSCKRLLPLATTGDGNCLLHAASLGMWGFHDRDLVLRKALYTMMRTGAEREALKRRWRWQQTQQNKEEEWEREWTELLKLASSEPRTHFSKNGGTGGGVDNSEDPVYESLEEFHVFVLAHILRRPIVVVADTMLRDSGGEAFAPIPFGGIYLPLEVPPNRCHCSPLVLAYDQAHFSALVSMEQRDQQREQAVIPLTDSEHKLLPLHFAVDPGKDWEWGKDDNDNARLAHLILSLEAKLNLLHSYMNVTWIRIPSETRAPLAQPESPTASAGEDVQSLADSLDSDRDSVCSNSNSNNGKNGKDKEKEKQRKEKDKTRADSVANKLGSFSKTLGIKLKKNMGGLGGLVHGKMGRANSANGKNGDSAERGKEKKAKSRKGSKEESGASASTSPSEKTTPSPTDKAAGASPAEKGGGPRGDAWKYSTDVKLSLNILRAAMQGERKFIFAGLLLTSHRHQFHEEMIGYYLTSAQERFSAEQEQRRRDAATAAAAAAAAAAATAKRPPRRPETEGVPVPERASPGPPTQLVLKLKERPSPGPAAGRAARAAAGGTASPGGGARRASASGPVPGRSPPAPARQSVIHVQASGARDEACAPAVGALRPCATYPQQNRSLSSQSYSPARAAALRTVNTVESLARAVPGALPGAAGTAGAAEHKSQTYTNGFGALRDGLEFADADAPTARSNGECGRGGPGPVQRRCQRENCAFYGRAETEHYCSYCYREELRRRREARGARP
How it was run: as §1

UniProt Q9P2H5 = molecular target: T3, UniProt Q9P2H5
T3 sequence (whole entry): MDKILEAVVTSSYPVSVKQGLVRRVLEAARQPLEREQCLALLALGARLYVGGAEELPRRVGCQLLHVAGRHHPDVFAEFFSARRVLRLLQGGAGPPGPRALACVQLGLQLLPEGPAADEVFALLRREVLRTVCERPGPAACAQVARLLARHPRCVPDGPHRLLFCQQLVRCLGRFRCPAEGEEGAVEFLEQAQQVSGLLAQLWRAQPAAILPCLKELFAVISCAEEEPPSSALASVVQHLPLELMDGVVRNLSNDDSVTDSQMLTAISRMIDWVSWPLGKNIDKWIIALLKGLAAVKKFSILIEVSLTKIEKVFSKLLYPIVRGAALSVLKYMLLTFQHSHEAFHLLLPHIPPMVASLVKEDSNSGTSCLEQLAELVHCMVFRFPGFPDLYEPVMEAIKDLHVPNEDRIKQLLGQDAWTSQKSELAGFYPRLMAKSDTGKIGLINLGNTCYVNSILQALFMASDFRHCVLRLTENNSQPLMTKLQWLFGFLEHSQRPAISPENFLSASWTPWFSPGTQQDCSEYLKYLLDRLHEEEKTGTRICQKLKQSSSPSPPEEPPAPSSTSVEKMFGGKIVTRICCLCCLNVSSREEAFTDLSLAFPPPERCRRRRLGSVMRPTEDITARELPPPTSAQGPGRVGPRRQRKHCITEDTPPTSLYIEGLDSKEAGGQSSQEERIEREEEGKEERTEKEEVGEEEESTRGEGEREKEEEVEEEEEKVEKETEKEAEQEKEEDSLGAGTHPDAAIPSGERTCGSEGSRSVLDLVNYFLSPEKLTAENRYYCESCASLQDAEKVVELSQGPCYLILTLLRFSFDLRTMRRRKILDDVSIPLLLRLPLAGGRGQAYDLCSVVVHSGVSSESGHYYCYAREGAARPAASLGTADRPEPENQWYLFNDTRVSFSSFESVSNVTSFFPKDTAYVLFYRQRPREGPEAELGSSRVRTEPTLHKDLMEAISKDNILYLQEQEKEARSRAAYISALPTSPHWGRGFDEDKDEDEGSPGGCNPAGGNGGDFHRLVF
How it was run: as §1

UniProt Q9UGI0 = molecular target: T4, UniProt Q9UGI0
T4 sequence (whole entry): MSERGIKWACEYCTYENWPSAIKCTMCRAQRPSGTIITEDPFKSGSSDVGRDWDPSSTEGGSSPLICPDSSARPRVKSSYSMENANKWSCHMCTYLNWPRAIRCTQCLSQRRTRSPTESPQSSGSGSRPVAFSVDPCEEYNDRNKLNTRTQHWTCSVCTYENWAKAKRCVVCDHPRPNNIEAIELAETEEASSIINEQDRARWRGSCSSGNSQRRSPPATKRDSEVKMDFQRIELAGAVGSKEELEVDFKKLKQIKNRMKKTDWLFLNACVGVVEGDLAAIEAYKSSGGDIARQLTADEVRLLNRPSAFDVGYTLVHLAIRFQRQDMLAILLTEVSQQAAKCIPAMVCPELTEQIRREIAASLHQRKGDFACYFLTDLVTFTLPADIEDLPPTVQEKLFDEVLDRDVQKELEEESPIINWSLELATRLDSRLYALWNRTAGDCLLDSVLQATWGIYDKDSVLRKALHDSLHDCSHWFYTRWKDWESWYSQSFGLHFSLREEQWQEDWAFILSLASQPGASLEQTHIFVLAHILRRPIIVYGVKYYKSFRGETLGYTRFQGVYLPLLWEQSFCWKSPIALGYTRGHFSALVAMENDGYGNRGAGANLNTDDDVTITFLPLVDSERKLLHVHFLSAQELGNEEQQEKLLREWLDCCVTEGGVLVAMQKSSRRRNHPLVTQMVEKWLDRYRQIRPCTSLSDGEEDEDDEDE
How it was run: as §1

YOD1 = molecular target: T5, YOD1 (UniProt Q5VVQ6)
T5 sequence (whole entry): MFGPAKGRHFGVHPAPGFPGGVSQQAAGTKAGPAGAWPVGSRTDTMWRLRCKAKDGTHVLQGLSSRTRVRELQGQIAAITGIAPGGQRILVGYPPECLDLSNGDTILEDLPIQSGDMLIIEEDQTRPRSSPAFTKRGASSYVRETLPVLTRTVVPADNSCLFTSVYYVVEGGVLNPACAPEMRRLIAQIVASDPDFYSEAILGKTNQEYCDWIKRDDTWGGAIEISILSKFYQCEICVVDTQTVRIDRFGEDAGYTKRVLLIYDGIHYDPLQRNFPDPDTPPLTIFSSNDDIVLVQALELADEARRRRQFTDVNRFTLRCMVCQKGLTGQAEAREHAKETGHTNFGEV
How it was run: as §1

Measured: log2 ratio of Biotin-Ahx-Ub-VS probe labelling

USP9X, sequence (Q93008 whole entry, the tested form may be a part): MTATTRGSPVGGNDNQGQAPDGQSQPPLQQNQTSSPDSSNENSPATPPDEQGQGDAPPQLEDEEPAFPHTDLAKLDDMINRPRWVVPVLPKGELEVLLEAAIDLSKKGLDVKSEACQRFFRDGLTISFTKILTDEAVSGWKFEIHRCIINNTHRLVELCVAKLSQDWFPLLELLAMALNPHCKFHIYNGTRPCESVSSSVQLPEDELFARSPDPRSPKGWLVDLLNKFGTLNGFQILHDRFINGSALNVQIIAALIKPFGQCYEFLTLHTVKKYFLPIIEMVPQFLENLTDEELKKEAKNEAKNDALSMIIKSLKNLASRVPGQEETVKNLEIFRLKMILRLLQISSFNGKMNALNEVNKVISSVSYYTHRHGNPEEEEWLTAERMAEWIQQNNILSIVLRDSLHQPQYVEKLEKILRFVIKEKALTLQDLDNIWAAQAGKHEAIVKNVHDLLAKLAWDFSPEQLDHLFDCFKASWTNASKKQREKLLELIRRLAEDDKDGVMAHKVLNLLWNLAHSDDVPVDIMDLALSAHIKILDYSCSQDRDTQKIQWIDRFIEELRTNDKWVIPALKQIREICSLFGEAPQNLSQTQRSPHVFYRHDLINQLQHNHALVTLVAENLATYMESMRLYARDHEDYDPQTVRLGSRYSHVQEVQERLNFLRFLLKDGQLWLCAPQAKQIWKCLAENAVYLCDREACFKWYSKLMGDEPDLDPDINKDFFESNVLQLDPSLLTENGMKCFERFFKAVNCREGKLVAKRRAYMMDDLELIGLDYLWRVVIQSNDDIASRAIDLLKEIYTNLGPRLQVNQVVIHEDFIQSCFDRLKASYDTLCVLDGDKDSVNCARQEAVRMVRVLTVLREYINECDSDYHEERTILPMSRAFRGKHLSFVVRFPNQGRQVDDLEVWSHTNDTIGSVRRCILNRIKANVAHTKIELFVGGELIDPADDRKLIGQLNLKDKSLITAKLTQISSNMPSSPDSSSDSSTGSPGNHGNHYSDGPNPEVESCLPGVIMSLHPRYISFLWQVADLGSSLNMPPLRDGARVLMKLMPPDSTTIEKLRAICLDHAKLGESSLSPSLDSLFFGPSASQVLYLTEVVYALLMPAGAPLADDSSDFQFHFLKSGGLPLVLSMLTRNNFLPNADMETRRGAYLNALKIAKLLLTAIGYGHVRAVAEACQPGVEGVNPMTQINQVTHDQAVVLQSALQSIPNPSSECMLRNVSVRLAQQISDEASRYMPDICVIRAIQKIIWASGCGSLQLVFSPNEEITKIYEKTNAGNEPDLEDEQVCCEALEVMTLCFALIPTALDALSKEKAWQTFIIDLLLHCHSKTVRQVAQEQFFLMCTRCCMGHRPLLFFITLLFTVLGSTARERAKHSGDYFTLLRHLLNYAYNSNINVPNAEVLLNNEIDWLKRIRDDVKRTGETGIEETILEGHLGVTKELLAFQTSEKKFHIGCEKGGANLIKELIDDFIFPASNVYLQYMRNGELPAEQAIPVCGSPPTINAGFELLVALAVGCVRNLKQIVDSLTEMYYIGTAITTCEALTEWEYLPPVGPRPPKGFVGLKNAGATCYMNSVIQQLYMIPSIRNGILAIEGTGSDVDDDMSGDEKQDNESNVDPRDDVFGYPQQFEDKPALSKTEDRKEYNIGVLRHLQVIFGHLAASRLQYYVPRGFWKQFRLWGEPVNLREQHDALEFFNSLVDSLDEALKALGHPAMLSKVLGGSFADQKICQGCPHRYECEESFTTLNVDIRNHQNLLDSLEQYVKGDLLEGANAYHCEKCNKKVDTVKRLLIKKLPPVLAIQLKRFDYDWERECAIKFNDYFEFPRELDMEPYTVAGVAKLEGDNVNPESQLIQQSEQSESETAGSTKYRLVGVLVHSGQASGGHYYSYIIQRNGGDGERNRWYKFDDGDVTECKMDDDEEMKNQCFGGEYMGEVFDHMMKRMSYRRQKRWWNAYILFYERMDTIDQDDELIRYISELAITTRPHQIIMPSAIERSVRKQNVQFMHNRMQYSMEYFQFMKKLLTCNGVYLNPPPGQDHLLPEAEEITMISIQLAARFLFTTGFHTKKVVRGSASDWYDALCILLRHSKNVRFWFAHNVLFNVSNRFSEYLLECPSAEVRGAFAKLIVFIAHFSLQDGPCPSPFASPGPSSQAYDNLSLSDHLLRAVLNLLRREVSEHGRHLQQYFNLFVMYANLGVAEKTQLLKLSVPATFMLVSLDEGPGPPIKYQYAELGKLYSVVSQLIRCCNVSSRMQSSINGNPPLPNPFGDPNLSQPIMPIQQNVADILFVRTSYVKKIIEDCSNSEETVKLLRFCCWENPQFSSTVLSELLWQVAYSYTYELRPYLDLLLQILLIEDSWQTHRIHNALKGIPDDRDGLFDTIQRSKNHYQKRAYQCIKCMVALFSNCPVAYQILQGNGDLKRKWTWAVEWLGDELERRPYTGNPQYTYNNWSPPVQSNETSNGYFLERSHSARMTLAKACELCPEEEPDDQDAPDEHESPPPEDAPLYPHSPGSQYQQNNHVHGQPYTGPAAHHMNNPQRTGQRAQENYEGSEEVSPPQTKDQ

CN(C)C(=O)c1ccc(NC(=O)CCl)cc1
inactive: USP9X -0.0881 | UniProt O00487 -0.0189 | UniProt O00507 0.0581 | UniProt P51784 -0.0219 | UniProt Q5T2D3 0.0298 | UniProt Q8TE49 0.182 | UniProt Q9P2H5 0.102 | UniProt Q9UGI0 -0.97 | YOD1 0.0572

Source: the supplement of paper PMC11732987, “Enantioselective OTUD7B fragment discovery through chemoproteomics screening and high-throughput optimisation” (Communications Chemistry, 2025)
